The target in test [1] is Calcium/calmodulin-dependent protein kinase type II subunit alpha (Homo sapiens) (UniProt Q9UQM7). To be noted: at 1 µM.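 Note: reported value is a mean percent inhibition of CAMK2A.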
Test [2] has as its target Calcium/calmodulin-dependent protein kinase type II subunit delta (Homo sapiens) (UniProt Q13557). To be noted: at 0.1 µM.
Test [3] has the same target. To be noted: at 1 µM.
The target in test [4] is T1, Calcium/calmodulin-dependent protein kinase type IV (Homo sapiens) (UniProt Q16566).
T1 sequence (whole entry): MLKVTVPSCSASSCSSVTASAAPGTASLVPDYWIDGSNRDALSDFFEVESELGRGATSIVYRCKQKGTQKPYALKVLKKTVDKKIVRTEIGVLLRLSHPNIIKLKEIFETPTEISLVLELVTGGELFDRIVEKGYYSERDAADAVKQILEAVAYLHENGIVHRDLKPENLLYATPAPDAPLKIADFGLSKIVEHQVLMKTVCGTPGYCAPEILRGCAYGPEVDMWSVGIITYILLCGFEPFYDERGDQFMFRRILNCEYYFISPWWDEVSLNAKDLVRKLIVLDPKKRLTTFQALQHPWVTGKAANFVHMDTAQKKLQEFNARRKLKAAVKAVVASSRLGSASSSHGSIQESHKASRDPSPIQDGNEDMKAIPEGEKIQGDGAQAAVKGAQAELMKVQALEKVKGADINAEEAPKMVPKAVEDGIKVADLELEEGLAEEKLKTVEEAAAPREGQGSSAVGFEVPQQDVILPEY
The settings on record: at 0.1 µM.

In test [5] the target is T1, Calcium/calmodulin-dependent protein kinase type IV (Homo sapiens). To be noted: at 1 µM.
Test [6] concerns the target T2, Serine/threonine-protein kinase Chk1 (Homo sapiens) (UniProt O14757).
T2 sequence (whole entry): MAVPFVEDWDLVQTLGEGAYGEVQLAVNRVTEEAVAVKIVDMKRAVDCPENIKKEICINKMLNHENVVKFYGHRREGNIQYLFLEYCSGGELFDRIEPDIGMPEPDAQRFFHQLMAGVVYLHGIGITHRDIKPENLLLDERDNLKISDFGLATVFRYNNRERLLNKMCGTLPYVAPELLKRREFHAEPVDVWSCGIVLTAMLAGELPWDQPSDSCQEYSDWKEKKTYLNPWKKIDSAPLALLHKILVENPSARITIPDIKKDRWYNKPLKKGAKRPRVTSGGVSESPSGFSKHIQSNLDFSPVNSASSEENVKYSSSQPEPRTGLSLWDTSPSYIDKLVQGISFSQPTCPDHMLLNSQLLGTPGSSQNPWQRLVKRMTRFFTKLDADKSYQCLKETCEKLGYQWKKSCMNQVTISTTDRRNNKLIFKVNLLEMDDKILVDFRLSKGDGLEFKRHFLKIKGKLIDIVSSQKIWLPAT
The settings on record: at 0.1 µM.

Test [7] addresses T2, Serine/threonine-protein kinase Chk1 (Homo sapiens). The settings on record: at 1 µM.
In test [8] the target is Serine/threonine-protein kinase Chk2 (Homo sapiens) (UniProt O96017). To be noted: at 0.1 µM.
The target is the same in test [9]. To be noted: at 1 µM.
Test [10] has as its target Death-associated protein kinase 1 (Homo sapiens) (UniProt P53355). The settings on record: at 0.1 µM.
The target is the same in test [11]. The settings on record: at 1 µM.
The target in test [12] is T3, Serine/threonine-protein kinase DCLK2 (Homo sapiens) (UniProt Q8N568).
T3 sequence (whole entry): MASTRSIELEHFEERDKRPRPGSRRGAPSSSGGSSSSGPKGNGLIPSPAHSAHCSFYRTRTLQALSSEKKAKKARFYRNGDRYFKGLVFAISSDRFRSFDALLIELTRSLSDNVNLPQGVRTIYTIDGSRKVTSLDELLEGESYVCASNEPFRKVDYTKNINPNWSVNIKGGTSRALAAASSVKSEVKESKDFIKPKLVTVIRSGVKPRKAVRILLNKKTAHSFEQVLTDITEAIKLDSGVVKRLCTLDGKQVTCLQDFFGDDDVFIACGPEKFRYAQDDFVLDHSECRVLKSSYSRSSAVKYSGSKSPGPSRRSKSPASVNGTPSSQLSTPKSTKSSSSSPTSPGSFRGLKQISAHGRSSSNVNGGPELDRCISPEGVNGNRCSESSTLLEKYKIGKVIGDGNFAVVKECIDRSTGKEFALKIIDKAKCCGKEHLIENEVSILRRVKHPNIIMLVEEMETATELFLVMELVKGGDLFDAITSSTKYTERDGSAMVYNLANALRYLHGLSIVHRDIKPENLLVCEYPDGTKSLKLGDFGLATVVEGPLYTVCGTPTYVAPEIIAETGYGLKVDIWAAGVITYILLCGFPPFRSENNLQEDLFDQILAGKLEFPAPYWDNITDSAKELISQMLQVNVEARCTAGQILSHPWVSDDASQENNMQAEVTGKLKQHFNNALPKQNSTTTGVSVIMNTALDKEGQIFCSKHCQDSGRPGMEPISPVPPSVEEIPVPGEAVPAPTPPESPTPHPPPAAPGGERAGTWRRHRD
To be noted: at 0.1 µM.

Test [13] has as its target T3, Serine/threonine-protein kinase DCLK2 (Homo sapiens). To be noted: at 1 µM.
Test [14] addresses MAP kinase-activated protein kinase 2 (Homo sapiens) (UniProt P49137). To be noted: at 0.1 µM.
For test [15] the target is unchanged. The settings on record: at 1 µM.
The target of test [16] is MAP kinase-activated protein kinase 3 (Homo sapiens) (UniProt Q16644). The settings on record: at 0.1 µM.
Sequence of MAP kinase-activated protein kinase 3 (Homo sapiens) (Q16644 whole entry, looked up): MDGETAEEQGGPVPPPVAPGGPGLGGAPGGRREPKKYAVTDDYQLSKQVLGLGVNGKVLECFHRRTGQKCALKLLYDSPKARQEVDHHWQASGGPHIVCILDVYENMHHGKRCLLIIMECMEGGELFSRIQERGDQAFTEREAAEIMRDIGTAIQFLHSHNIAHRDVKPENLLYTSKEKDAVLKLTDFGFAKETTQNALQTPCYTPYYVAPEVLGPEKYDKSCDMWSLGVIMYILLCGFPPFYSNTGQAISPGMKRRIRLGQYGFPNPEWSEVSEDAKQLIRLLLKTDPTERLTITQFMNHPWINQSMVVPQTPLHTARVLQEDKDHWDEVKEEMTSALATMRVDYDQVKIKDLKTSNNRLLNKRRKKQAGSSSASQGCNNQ
The target is the same in test [17]. To be noted: at 1 µM.
Test [18] deals with Serine/threonine-protein kinase MARK1 (Homo sapiens) (UniProt Q9P0L2). To be noted: at 0.1 µM.
Sequence of Serine/threonine-protein kinase MARK1 (Homo sapiens) (Q9P0L2 whole entry, looked up): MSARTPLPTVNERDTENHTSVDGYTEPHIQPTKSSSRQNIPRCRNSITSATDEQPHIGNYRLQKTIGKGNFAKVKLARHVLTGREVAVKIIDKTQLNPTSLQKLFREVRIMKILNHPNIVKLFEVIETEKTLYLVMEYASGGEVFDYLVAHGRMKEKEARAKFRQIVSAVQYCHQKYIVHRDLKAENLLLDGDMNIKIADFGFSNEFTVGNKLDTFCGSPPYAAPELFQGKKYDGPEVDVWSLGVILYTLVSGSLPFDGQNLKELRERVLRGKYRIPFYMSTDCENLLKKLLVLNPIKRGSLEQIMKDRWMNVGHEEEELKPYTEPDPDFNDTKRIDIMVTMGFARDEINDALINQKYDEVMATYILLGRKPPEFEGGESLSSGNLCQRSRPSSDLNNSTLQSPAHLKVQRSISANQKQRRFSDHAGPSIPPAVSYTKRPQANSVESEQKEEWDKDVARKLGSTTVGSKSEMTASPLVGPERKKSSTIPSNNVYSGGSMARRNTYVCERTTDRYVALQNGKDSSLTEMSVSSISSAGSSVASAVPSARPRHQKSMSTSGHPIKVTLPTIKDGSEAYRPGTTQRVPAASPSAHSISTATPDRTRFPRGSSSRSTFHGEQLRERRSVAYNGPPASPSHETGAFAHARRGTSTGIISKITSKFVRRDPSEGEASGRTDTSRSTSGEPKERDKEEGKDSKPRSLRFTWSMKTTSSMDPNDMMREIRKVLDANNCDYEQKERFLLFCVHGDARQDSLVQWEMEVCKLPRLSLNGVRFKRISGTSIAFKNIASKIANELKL
For test [19] the target is unchanged. The settings on record: at 1 µM.
Test [20] addresses MAP/microtubule affinity-regulating kinase 3 (Homo sapiens) (UniProt P27448). The settings on record: at 0.1 µM.

Sequence of MAP/microtubule affinity-regulating kinase 3 (Homo sapiens) (P27448 whole entry, looked up): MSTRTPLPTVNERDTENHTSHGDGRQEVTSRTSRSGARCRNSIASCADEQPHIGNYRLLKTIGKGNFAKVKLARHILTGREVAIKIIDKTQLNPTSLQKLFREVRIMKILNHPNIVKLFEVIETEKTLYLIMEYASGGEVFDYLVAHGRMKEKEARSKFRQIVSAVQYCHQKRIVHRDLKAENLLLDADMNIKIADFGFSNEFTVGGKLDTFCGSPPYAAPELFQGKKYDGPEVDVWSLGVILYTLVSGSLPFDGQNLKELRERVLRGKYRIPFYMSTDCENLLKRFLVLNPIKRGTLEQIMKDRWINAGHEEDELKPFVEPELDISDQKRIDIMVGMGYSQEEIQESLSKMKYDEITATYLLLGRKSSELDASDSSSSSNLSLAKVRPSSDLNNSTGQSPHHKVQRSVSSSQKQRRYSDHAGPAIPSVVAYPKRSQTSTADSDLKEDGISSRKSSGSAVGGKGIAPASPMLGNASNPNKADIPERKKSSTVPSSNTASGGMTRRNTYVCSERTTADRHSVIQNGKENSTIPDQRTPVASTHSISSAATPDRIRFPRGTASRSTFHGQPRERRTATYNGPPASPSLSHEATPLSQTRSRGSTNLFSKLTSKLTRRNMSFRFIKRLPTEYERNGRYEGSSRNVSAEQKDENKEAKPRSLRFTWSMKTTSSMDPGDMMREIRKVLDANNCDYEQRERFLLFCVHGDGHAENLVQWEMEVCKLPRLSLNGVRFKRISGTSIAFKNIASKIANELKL
Sequence of Calcium/calmodulin-dependent protein kinase type II subunit delta (Homo sapiens) (Q13557 whole entry): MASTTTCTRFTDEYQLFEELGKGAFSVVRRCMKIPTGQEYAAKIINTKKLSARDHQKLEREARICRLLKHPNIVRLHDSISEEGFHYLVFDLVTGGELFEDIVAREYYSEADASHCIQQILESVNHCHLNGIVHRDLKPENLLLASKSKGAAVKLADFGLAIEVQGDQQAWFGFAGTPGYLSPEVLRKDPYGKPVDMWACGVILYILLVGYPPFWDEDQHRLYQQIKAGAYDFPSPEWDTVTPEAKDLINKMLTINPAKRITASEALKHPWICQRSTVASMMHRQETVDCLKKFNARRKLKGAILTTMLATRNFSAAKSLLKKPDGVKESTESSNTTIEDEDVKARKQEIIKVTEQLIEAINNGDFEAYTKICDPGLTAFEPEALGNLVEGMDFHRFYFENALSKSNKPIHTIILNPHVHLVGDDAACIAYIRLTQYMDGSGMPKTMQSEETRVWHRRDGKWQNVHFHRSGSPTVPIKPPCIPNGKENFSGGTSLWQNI
Sequence of Calcium/calmodulin-dependent protein kinase type II subunit alpha (Homo sapiens) (Q9UQM7 whole entry): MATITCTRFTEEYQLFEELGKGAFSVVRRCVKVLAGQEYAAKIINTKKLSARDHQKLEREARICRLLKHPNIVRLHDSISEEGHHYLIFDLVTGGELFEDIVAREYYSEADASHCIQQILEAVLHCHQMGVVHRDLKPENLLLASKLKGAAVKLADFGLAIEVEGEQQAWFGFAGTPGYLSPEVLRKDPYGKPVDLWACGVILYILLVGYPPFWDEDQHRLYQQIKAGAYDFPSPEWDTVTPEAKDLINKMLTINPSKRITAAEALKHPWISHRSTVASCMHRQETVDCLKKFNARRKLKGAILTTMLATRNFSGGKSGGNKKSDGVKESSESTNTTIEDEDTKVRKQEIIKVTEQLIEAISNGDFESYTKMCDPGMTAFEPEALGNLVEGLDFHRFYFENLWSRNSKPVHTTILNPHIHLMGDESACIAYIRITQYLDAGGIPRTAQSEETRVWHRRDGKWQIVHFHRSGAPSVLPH
Sequence of Death-associated protein kinase 1 (Homo sapiens) (P53355 whole entry, looked up): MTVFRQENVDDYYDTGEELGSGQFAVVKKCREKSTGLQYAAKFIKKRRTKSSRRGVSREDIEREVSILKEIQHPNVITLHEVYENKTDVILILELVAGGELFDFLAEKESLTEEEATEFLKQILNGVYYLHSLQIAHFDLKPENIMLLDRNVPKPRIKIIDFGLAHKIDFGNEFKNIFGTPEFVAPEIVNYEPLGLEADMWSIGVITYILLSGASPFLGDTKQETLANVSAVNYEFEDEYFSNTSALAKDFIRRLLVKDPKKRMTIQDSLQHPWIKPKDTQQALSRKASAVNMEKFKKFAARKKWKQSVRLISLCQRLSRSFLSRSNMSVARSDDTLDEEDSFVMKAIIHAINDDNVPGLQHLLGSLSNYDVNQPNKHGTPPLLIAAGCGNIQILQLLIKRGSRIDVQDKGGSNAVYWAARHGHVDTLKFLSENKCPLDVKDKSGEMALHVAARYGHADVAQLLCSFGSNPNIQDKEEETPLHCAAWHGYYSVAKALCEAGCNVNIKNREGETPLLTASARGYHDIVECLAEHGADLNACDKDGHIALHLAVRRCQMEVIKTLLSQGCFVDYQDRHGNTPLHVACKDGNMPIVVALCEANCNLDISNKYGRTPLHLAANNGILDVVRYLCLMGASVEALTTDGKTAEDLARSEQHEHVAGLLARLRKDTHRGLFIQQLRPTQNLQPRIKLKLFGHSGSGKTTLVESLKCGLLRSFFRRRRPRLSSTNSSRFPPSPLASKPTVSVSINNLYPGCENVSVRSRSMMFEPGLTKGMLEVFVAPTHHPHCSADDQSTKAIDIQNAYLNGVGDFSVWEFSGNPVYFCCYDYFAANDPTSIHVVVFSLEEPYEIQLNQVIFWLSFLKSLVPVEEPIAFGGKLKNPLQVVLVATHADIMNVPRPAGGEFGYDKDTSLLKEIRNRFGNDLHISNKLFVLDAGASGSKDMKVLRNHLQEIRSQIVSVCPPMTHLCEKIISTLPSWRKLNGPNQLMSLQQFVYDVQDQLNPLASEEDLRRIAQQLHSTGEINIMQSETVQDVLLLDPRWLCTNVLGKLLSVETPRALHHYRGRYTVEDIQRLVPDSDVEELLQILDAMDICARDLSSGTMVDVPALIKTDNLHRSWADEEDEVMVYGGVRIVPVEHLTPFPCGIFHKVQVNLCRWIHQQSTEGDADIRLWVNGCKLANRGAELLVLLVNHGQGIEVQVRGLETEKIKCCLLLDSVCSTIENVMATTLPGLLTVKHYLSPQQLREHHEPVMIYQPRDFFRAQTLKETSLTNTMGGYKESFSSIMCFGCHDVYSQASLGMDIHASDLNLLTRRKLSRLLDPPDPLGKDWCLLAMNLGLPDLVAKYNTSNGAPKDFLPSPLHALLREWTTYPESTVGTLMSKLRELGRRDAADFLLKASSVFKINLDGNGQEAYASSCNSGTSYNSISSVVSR
Sequence of MAP kinase-activated protein kinase 2 (Homo sapiens) (P49137 whole entry, looked up): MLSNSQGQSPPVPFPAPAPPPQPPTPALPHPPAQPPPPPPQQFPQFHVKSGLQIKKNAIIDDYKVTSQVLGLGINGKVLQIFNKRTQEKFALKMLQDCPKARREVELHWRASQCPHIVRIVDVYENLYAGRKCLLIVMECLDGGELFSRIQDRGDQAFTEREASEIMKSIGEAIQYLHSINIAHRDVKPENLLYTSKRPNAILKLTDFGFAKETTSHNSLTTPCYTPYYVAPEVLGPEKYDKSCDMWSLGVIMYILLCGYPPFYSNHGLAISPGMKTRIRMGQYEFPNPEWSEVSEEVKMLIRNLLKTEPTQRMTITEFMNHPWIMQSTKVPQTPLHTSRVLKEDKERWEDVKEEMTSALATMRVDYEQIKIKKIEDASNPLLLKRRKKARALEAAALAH

With `c1ccc(COc2ccc(Nc3ncnc4ccc(-c5ccco5)cc34)cc2)cc1`, the inhibition was 0.02% in [1]; 0.67% in test [2]; 0.25% in [3]; 1.19% in test [4]; 0.04% in [5]; 0.21% in test [6]. Besides, the inhibition is -0.59% in [7]; 1.08% in [8]; 4.69% in test [9]; 2.45% in test [10]; 0.73% in [11]; -0.98% in test [12]. Further, the inhibition in [13] was -0.08%; in test [14], 2.44%; in test [15], 0.12%; in test [16] it was 1.07%; in test [17], -0.28%; in [18] it was 0.18%. The inhibition in test [19] worked out at 1.8%; in [20] it was 0.1%.

With `COc1ccc(-c2nn3ncccc3c2-c2ccnc(Nc3ccc4c(c3)OCCO4)n2)cc1`, the inhibition is -2.04% in [1]; 0.97% in test [2]; 0.2% in [3]; 1.75% in test [4]; -0.47% in test [5]; -2.62% in test [6]. The inhibition in test [7] was -1.19%; in [8] it was -1.05%; in test [9] it was 0.02%; in test [10] it was 2.51%; in [11], 2.06%; in test [12] it was -1.54%. Besides, the inhibition in test [13] was -0.74%; in [14] it was 0.19%; in test [15], 0.03%; in test [16], 30.9%; in test [17], 37%; in test [18] it was 0.34%. Further, the inhibition is 2.66% in test [19] and 3% in test [20].

`CCOc1ccc2c(-c3ccnc(Nc4cccc(C(F)(F)F)c4)n3)cnn2n1`: the inhibition in test [1] is -2.29%; in test [2], 2.41%; in test [3], 0.44%; in test [4], 1.94%; in test [5], -1%; in [6] it was 3.49%. Besides, the inhibition is 3.51% in test [7]; 1.55% in test [8]; 1.92% in [9]; 3.1% in [10]; 1.54% in [11]; 1.21% in test [12]. The inhibition is 3.6% in [13]; 0.79% in test [14]; -0.24% in [15]; 2.73% in test [16]; 1.86% in test [17]; 2.43% in test [18]. Further, the inhibition in [19] is 3.98%; in test [20], 1.6%.

In the case of `COc1cc(Nc2nccc(Nc3ccc4c(C)n[nH]c4c3)n2)cc(OC)c1OC`, the inhibition came out at 4.38% in [1]; 3.41% in [2]; 3.54% in test [3]; 1.45% in test [4]; 4.68% in test [5]; 1.45% in test [6]. Besides, the inhibition was 3.35% in test [7]; 1.73% in [8]; 9.02% in [9]; 1.68% in test [10]; 2.65% in test [11]; -0.29% in test [12]. For the same compound, the inhibition in test [13] worked out at 2.5%; in test [14], 0.91%; in test [15], 0.86%; in test [16], 1.05%; in [17], 1.36%; in test [18], 2.59%. Further, the inhibition in test [19] was found to be 8.82%; in [20], 3.33%.

Turning to `COc1cc(N2CCN(C(C)C)CC2)ccc1Nc1nc(Nc2ccc(F)cc2C(N)=O)c2cc[nH]c2n1`, the inhibition in test [1] was determined as 53.3%; in test [2], 29%; in [3] it was 75.1%; in [4], 4.5%; in test [5], 29.3%; in test [6], 3.09%. Further, the inhibition is 27.8% in test [7]; 49.6% in test [8]; 79.1% in test [9]; 5.07% in [10]; 46% in [11]; -0.62% in [12]. Also, the inhibition in test [13] was 8.47%; in test [14], 0.94%; in test [15] it was 5.03%; in [16] it was 3.04%; in [17] it was 7.11%; in test [18], 7.7%. The inhibition in [19] was 47.7%; in test [20], 12.3%.

As to `COc1ccc(-c2cc3c(N)ncnc3o2)cc1`, the inhibition was -0.48% in test [1]; -0.8% in test [2]; -0.85% in test [3]; 0.63% in test [4]; -1.72% in test [5]; 0.13% in [6]. Besides, the inhibition was 2.78% in test [7]; -1.09% in test [8]; 3.25% in [9]; -1.84% in test [10]; -3.05% in [11]; -1.82% in test [12]. Further, the inhibition was 0.37% in test [13]; -1.21% in test [14]; -0.76% in test [15]; -1.27% in test [16]; -1.91% in [17]; 0.03% in test [18]. Besides, the results for the inhibition in test [19] and in [20] were 2.81% and -1.55%, respectively.

The values are drawn from ChEMBL document CHEMBL1961873, “Compounds: GSK PKIS; Assays: Nanosyn kinase panel” (2012).
